Source: PubChem BioAssay (Tox21)
Where “and” joins values, the source holds several entries; their conditions need not be identical. Identical values can stand only once. Inconclusive results are not listed. A call without a number means that no potency is given here. Values without a mark were called inactive. Calls of active or inactive are those of the source. Unless noted, calls come from the whole dose curve; as a rule, active = well fitted curve in the direction sought with a large enough effect in the repeat runs; inconclusive = weak or mixed curves; inactive = no such curve, though single readings can be large; an effect the other way counts as inactive or inconclusive.

What was measured:
[1] = qHTS assay to identify small molecule agonists of the RXR signaling pathway - cell viability counter screen (AID 1159529); note: nearly all actives have a fitted effect of over 50% in size; note: potency is the fitted concentration of half-maximal effect
How it was run: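 Compounds dissolved in DMSO were pinned onto HEK 293T cells carrying a beta-lactamase reporter under RXR-alpha control and incubated 16 hr. Cytotoxicity was then quantified by CellTiter-Glo luminescence.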

[2] = qHTS assay to identify small molecule antagonists of the estrogen related receptor (ERR) signaling pathway from Tox21 library - cell viability counter screen (AID 1224834); note: nearly all actives have a fitted effect of over 30% in size; note: potency is the fitted concentration of half-maximal effect
How it was run: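 CellTiter-Fluor fluorescence measured; ERR cells; 17.5 h compound incubation at 37 C; 30 min reagent step.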

[3] = molecular target: Luciferin 4-monooxygenase (Photinus pyralis) (UniProt P08659); assay: qHTS assay to identify small molecule inhibitors of firefly luciferase (AID 1224835); note: nearly all actives have a fitted effect of over 25% in size; note: potency is the fitted concentration of half-maximal effect
How it was run: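 Biochemical qHTS: compounds run as interplate titrations against purified firefly enzyme, with D-luciferin and ATP each at its KM concentration. Light output recorded by CCD imaging.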

[4] = qHTS assay to identify small molecule agonists of the constitutive androstane receptor (CAR) signaling pathway - cell viability counter screen (AID 1224836); note: nearly all actives have a fitted effect of over 45% in size; note: potency is the fitted concentration of half-maximal effect
How it was run: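 23 h treatment, 37 C, 5% CO2. Cell line: HepG2 stably expressing hCAR with a CYP2B6-2.2kb construct. Co-treatment: PK11195, 0.75 uM final. Read-out: CellTiter-Fluor fluorescence intensity.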

[5] = qHTS assay to identify small molecule antagonists of the constitutive androstane receptor (CAR) signaling pathway - cell viability counter screen (AID 1224837); note: nearly all actives have a fitted effect of over 45% in size; note: potency is the fitted concentration of half-maximal effect
How it was run: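 Using CellTiter-Fluor, viability is scored in HepG2 cells stably carrying hCAR and a 2.2kb CYP2B6 reporter after 23 hr compound exposure across 15 concentrations, with CITCO present at 50 nM.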

[6] = molecular target: Nuclear receptor subfamily 1 group I member 3 (Homo sapiens) (UniProt Q14994); assay: qHTS assay to identify small molecule agonists of the constitutive androstane receptor (CAR) signaling pathway (AID 1224839);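 note: HepG2 cells stably carrying human CAR and a CYP2B6 luciferase reporter; nearly all actives have a fitted effect of over 15% in size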
How it was run: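 Compounds tested at 15 concentrations on HepG2 cells stably harbouring hCAR and CYP2B6-2.2kb reporter constructs, co-treated with PK11195 (0.75 uM final), 24 h at 37 C; luminescent reporter signal quantified.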

[7] = qHTS assay to identify small molecule antagonists of the estrogen related receptor signaling pathway with the pleiotropic PPARgamma coactivator (PGC) from Tox21 10K library - cell viability counter screen (AID 1224840; active = well fitted cell-killing curve with a large enough effect in the repeat runs, not every such curve was filed as active; note: nearly all actives have a fitted effect of over 40% in size; note: potency is the fitted concentration of half-maximal effect)
How it was run: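 Here the PGC/ERR cells serve as a cytotoxicity control: they are exposed to compounds for 17.5 hours at 37 C, and live-cell signal is quantified using CellTiter-Fluor fluorescence.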

[8] = molecular target: Thyrotropin receptor (Homo sapiens) (UniProt P16473); assay: qHTS assay to identify small molecule agonists of the thyroid stimulating hormone receptor (TSHR) signaling pathway (AID 1224843; calls by dose curve; note: nearly all actives have a fitted effect of over 45% in size; note: potency is the fitted concentration of half-maximal effect)
How it was run: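 TSHR-HEK293 cells in agonist mode, 30 min room-temperature step, then cAMP measured by competitive HTRF (cAMP-d2 with anti-cAMP cryptate) after 1 h at room temperature. Tested at 15 concentrations in triplicate.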

[9] = qHTS assay to identify small molecule antagonists of the retinoic acid receptor (RAR) signaling pathway (AID 1159552; note: potency is the fitted concentration of half-maximal effect; nearly all actives have a fitted effect of over 50% in size)
How it was run: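 Test chemicals and DMSO controls were pin-transferred onto C3RL4 cells a day after seeding; retinol (1 uM final) followed at once. Luminescent reporter output was quantified after 6 hr of co-incubation and 30 min with detection reagent.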

[10] = molecular target: Nuclear receptor subfamily 1 group I member 3 (Homo sapiens) (UniProt Q14994); assay: qHTS assay to identify small molecule antagonists of the constitutive androstane receptor (CAR) signaling pathway (AID 1224838);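 note: HepG2 cells stably expressing hCAR with CYP2B6 luciferase reporter stimulated by CITCO; nearly all actives have a fitted effect of over 40% in size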
How it was run: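 Reporter luminescence was quantified after 24 h exposure of hCAR/CYP2B6-2.2kb double-stable HepG2 cells to compounds at 15 concentrations in the presence of 50 nM CITCO final.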

[11] = qHTS assay to identify small molecule antagonists of the estrogen related receptor signaling pathway with the pleiotropic PPARgamma coactivator (PGC) from Tox21 10K library (AID 1224841; call rule not given here; note: actives are mostly falling curves and most rising ones were filed inactive; nearly all actives have a fitted effect of over 50% in size; note: potency is the fitted concentration of half-maximal effect)
How it was run: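 Each well held 2,000 PGC/ERR cells, pre-incubated six hours (37 C, 5% CO2). Test substances in DMSO were added by pin tool and left for 18 h at 37 C before luciferase detection by One-Glo.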

[12] = qHTS assay to identify small molecule agonists of the estrogen related receptor signaling pathway with the pleiotropic PPARgamma coactivator (PGC) from Tox21 10K library (AID 1224842); note: nearly all actives have a fitted effect of over 15% in size; note: potency is the fitted concentration of half-maximal effect
How it was run: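 PGC/ERR reporter cell line, 2,000 cells per well, incubated 6 h at 37 C before 23 nL compound in DMSO was added. After 18 h at 37 C, One-Glo luminescence read following 30 min at room temperature.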

[13] = qHTS assay to identify small molecule antagonists of the estrogen related receptor (ERR) signaling pathway - cell viability counter screen (AID 1224818);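 note: viability measured after 17.5 h of compound exposure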
How it was run: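 In the same ERR cell assay, compound-treated wells (17.5 h, 37 C) were multiplexed with a fluorogenic viability reagent, CellTiter-Fluor, read after 30 min to flag cytotoxic substances.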

[14] = qHTS assay to identify small molecule antagonists of the estrogen related receptor (ERR) signaling pathway (AID 1224819; note: potency is the fitted concentration of half-maximal effect; nearly all actives have a fitted effect of over 50% in size)
How it was run: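 qHTS in ERR cells, 2,000/well, 1536 format. Cpd (DMSO) added after 6 h settle, 18 h 37 C. One-Glo luminescence, 30 min RT.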

[15] = qHTS assay to identify small molecule agonists of the estrogen related receptor (ERR) signaling pathway (AID 1224820)
How it was run: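 Cells: ERR line from NTP, 2,000/well. Pre-incubation 6 h, 37 C/5% CO2. Compound (DMSO) pin transfer, 18 h 37 C. One-Glo, 30 min RT, luminescence.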

[16] = qHTS assay to identify small molecule agonists of the estrogen related receptor signaling pathway with the pleiotropic PPARgamma coactivator (PGC) (AID 1224823)
How it was run: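 Steps: plate PGC/ERR cells at 2,000 cells/well; incubate 6 h, 37 C/5% CO2; pin-transfer compounds (DMSO); incubate 18 h, 37 C; add One-Glo; 30 min RT; read luminescence.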

[17] = qHTS assay to identify small molecule antagonists of the retinoid acid receptor (RAR) signaling pathway - cell viability counter screen (AID 1159551); note: nearly all actives have a fitted effect of over 35% in size
How it was run: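 Seed C3RL4 cells; next day add compound, then retinol to 1 uM final; incubate 6 h at 37 C; add CellTiter-Glo; read luminescence after 30 min at RT.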

[18] = qHTS assay to identify small molecule agonists of the retinoic acid receptor (RAR) signaling pathway (AID 1159553); settings: C3RL4 RARE luciferase reporter, agonist, 6 h; activation: at 73.3 µM (top of the series) unless noted
How it was run: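 Activation of retinol signaling was monitored via a RARE luciferase reporter in C3RL4 cells. After 6 hr compound treatment at 37 C, detection reagent was added for 30 min at room temperature before luminescence reading.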

Luciferin 4-monooxygenase (Photinus pyralis), sequence (P08659 whole entry, looked up): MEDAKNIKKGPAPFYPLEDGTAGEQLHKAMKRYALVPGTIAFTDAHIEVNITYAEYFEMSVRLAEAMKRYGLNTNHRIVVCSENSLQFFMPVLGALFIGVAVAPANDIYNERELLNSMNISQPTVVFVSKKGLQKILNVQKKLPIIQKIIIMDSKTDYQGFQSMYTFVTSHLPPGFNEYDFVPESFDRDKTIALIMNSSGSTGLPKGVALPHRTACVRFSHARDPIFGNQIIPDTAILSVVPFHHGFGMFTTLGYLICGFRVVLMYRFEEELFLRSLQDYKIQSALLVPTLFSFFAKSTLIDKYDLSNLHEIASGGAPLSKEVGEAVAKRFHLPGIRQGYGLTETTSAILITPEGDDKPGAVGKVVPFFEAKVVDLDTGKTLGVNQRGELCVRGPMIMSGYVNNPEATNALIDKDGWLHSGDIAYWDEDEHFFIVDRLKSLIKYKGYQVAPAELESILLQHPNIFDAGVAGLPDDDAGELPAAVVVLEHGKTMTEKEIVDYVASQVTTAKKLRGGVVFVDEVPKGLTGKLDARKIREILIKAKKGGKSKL
Nuclear receptor subfamily 1 group I member 3 (Homo sapiens), sequence (Q14994 whole entry, looked up): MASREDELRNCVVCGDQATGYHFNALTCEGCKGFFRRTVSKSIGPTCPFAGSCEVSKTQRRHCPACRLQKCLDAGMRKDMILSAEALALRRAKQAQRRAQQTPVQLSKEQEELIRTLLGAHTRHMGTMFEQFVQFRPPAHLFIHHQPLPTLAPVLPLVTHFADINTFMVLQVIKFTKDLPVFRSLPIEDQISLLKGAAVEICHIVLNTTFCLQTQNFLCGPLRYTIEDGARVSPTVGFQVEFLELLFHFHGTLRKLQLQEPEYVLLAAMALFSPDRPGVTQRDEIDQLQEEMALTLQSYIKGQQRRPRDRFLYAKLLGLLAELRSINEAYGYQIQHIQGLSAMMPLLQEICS
Thyrotropin receptor (Homo sapiens), sequence (P16473 whole entry, looked up): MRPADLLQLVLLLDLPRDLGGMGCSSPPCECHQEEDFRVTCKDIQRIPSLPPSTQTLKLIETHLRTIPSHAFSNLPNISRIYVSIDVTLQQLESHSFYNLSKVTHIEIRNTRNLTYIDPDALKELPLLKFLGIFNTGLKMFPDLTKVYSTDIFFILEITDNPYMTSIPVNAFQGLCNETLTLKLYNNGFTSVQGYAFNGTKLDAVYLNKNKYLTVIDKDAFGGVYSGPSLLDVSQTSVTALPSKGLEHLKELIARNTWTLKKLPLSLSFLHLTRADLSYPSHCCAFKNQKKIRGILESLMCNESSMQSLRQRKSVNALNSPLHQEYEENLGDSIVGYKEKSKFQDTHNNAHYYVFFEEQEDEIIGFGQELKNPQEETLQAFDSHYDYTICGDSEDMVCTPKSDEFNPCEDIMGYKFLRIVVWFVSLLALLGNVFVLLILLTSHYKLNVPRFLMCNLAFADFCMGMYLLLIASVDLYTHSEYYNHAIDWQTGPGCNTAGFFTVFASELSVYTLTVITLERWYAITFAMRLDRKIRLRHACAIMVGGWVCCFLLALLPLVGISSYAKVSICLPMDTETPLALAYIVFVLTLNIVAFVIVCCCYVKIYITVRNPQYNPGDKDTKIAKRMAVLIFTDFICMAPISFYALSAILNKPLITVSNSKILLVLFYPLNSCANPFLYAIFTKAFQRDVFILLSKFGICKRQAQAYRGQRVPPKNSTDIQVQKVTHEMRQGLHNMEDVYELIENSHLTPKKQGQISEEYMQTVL

SMILES: COc1cc(S(=O)(=O)O)c(C)cc1N=Nc1c(O)ccc2cc(S(=O)(=O)O)ccc12
- Potency [1]: inactive
- Potency [2]: 27.3 µM (active)
- Potency [3]: 63.3 µM (active)
- Potency [4]: 30.6 µM (active)
- Potency [5]: 27.3 µM (active)
- Potency [6]: inactive
- Potency [7]: 27.3 µM (active)
- Potency [8]: inactive

SMILES: CN(C)[C@@H](CCOc1cccc2ccccc12)c1ccccc1
- Potency [1]: 21.3 µM (active)
- Potency [9]: 29.8 µM (active)
- Potency [3]: inactive
- Potency [5]: inactive
- Potency [10]: inactive
- Potency [6]: inactive
- Potency [11]: inactive
- Potency [12]: inactive
- Potency [8]: 33.5 µM (active)

SMILES: CC(=O)[C@H]1CC[C@H]2[C@@H]3CCC4=CC(=O)CC[C@]4(C)[C@H]3CC[C@]12C
- Potency [1]: 38.7 µM (active) and 43.6 µM (active)
- Potency [9]: 48.3 µM (active) and 30.6 µM (active)
- outcome [13]: inactive
- Potency [14]: 11.9 µM (active)
- outcome [15]: inactive
- outcome [16]: inactive
- Potency [2]: 30.5 µM (active) and 30.6 µM (active)
- Potency [3]: inactive
- Potency [5]: inactive
- Potency [11]: 27.1 µM (active) and 13.7 µM (active)
- Potency [8]: inactive

SMILES: CN1CCC[C@@H]1CCO[C@](C)(c1ccccc1)c1ccc(Cl)cc1
- Potency [1]: 8.49 µM (active)
- Potency [17]: inactive
- Potency [2]: 26.6 µM (active)
- Potency [6]: inactive
- Potency [11]: inactive
- Potency [12]: inactive

SMILES: O=C(O)c1cc(-c2ccc(F)cc2F)ccc1O
- Potency [1]: inactive
- Potency [17]: inactive
- Potency [3]: 34.7 µM (active)
- Potency [4]: inactive
- Potency [5]: inactive
- Potency [10]: inactive
- Potency [7]: inactive
- Potency [11]: 9.44 µM (active)
- Potency [12]: inactive

SMILES: Cc1cccc(C)c1NC(=O)c1ccc(N)cc1
- Potency [1]: inactive
- Potency [17]: inactive
- Potency [2]: inactive
- Potency [3]: inactive
- Potency [4]: inactive
- Potency [5]: inactive
- Potency [7]: inactive
- Potency [11]: inactive
- Potency [12]: inactive
- Potency [8]: inactive

SMILES: CC1=Nc2ccccc2C1(C)C
- Potency [1]: inactive
- Potency [2]: inactive
- Potency [3]: 20 µM (active)
- Potency [4]: inactive
- Potency [5]: inactive
- Potency [7]: inactive
- Potency [11]: inactive
- Potency [12]: 30.7 µM (active)
- Potency [8]: inactive

SMILES: CC(C)OC(=O)C(O)(CC(=O)O)CC(=O)O
- Potency [1]: inactive
- Potency [17]: inactive
- Potency [2]: inactive
- Potency [3]: inactive
- Potency [4]: inactive
- Potency [5]: inactive
- Potency [10]: inactive
- Potency [7]: inactive
- Potency [11]: inactive
- Potency [8]: inactive

SMILES: CN1CCN(Cc2cc(-c3ccc4[nH]c(=O)oc4c3)co2)[C@@H](c2ccc(F)cc2)C1
- Potency [1]: inactive
- Potency [17]: inactive
- Potency [2]: 23.4 µM (active)
- Potency [3]: inactive
- Potency [10]: inactive
- Potency [6]: inactive
- Potency [8]: 13.2 µM (active)

SMILES: CCN(CC)C(=O)c1cc(S(=O)(=O)Cc2ccccc2)c(N2CCC(c3ccccc3)CC2)cc1N(CC)CCN(C)C
- Potency [1]: 15.3 µM (active)
- Potency [9]: 21.4 µM (active)
- Potency [18]: inactive
- Potency [2]: 19.1 µM (active)
- Potency [3]: inactive
- Potency [4]: 21.4 µM (active)
- Potency [6]: inactive
- Potency [7]: 21.4 µM (active)
- Potency [12]: inactive

SMILES: S=c1nccc[nH]1
- Potency [1]: inactive
- Potency [17]: inactive
- Potency [2]: inactive
- Potency [3]: inactive
- Potency [4]: inactive
- Potency [5]: inactive
- Potency [6]: inactive
- Potency [7]: inactive
- Potency [11]: inactive
- Potency [12]: inactive
